Compounds without any hit were thinned out: in the full panel of roughly 79,000, 15% have a hit. Rule as the data show it: active = growth inhibition above about 70%; inactive = the rest.
What was measured:
[1] = NCI Yeast Anticancer Drug Screen. Data for the rad52 strain (AID 147);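 also: 0% = growth of vehicle-treated control cultures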; conditions: S. cerevisiae rad52 mutant growth inhibition, stronger effect = higher value
Method in brief: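 Screen used a yeast mutant impaired in DNA repair. After compound exposure, growth was measured. Values reflect inhibition compared with vehicle-treated cells.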

[2] = NCI Yeast Anticancer Drug Screen. Data for the wt1 strain (AID 149);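 also: 0% = growth of vehicle-treated wt1 cultures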; conditions: S. cerevisiae wt1 strain (SPY 50644) growth inhibition, stronger effect = higher value
Method in brief: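 Vehicle-normalised growth inhibition; strain wt1; compound exposure.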

[3] = NCI Yeast Anticancer Drug Screen. Data for the rad50EPP+ strain (AID 151);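 also: 0% = growth of vehicle-treated control cultures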; conditions: S. cerevisiae rad50 mutant strain, stronger effect = higher value
Method in brief: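 Exposing the rad50EPP+ strain to each compound, growth was compared with vehicle-only cultures to give inhibition.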

[4] = NCI Yeast Anticancer Drug Screen. Data for the mgt1 strain (AID 153); conditions: S. cerevisiae mgt1 mutant growth inhibition, stronger effect = higher value
Method in brief: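 Genetically defined yeast (mgt1) treated with compound; inhibition of growth expressed against vehicle-treated controls.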

[5] = NCI Yeast Anticancer Drug Screen. Data for the rad50 strain (AID 155);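 also: 0% = growth of vehicle-only cultures of the same strain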; conditions: S. cerevisiae rad50 strain growth inhibition, stronger effect = higher value
Method in brief: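 A DNA repair-deficient yeast mutant serves as the test organism; compound-induced growth inhibition is calculated against vehicle-treated cells.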

[6] = NCI Yeast Anticancer Drug Screen. Data for the mec2-1 strain (AID 157); conditions: S. cerevisiae mec2-1 strain, stronger effect = higher value
Method in brief: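 Readout is yeast growth inhibition, normalised to vehicle-treated controls, in the mec2-1 strain exposed to compound.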

[7] = NCI Yeast Anticancer Drug Screen. Data for the rad14 strain (AID 159);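 also: 0% = growth of vehicle-treated control cultures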; conditions: S. cerevisiae rad14 strain growth inhibition, stronger effect = higher value
Method in brief: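 Vehicle-treated cultures served as the baseline for growth inhibition of a DNA repair-mutant yeast strain exposed to each compound.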

[8] = NCI Yeast Anticancer Drug Screen. Data for the sgs1 mgt1 strain (AID 161);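 also: 0% = growth of cultures given vehicle only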; conditions: S. cerevisiae sgs1 mgt1 strain, stronger effect = higher value
Method in brief: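 This yeast growth screen uses a strain with defined DNA-repair lesions; compound-treated growth is compared with vehicle-treated growth.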

[9] = NCI Yeast Anticancer Drug Screen. Data for the CLN2oe strain (AID 163);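 also: 0% = growth of vehicle-only control cultures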; conditions: S. cerevisiae CLN2oe strain, stronger effect = higher value
Method in brief: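 Values reflect how much compound exposure reduced yeast growth, referenced to vehicle-exposed cells. Assay organism is a strain with a defined genetic change affecting cell-cycle control.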

[10] = NCI Yeast Anticancer Drug Screen. Data for the cln2 rad14 strain (AID 165);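 also: 0% = growth equal to vehicle treated cultures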; conditions: S. cerevisiae cln2 rad14 strain, stronger effect = higher value
Method in brief: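 Relative to vehicle controls, growth inhibition of compound-treated cln2 rad14 yeast was recorded.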

[11] = NCI Yeast Anticancer Drug Screen. Data for the bub3 strain (AID 167); conditions: S. cerevisiae bub3 mutant strain, stronger effect = higher value
Method in brief: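 Inhibition values come from growth of compound-treated mutant yeast normalised to vehicle-treated controls.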

[12] = NCI Yeast Anticancer Drug Screen. Data for the wt2 strain (AID 169);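 also: 0% = growth of vehicle-treated yeast cultures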; conditions: S. cerevisiae wt2 strain growth inhibition, stronger effect = higher value
Method in brief: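 Values express reduction in yeast growth under compound treatment, referenced to vehicle-treated cells.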

[13] = NCI Yeast Anticancer Drug Screen. Data for the sgs1 strain (AID 173);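 also: 0% = growth of vehicle-only control cultures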; conditions: S. cerevisiae sgs1 mutant, stronger effect = higher value
Method in brief: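 Treat defined-mutant yeast with compound; measure growth; calculate inhibition relative to vehicle-treated cells.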

[14] = NCI Yeast Anticancer Drug Screen. Data for the mlh1 rad18 strain (AID 175); conditions: S. cerevisiae mlh1 rad18 strain growth inhibition, stronger effect = higher value
Method in brief: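 Test agents were incubated with a yeast strain of defined genotype (DNA damage repair defect). Inhibition of growth was derived by comparison with vehicle-exposed cultures.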

[15] = NCI Yeast Anticancer Drug Screen. Data for the rad18 strain (AID 177); conditions: S. cerevisiae rad18 mutant growth inhibition, stronger effect = higher value
Method in brief: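 A genetically defined yeast mutant impaired in DNA damage repair was treated with test compounds, then its growth was measured against cultures receiving vehicle alone.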

[16] = at 5.0 µM (retest, dose inferred, filed as 0.5)
[17] = at 50.0 µM (retest, dose inferred, filed as 5.0)

Measured: growth inhibition

CC1=CN2C(c3ccccc3)=NON(c3ccc(C)cn3)C2C=C1 (stereo not drawn)
inactive: [1]; at 1.2 µM 2% | [1]; at 3.7 µM 4% | [1]; at 11.0 µM -3% | [1]; at 33.0 µM 1% | [1]; at 100.0 µM -7% | [2]; at 1.2 µM -3% | [2]; at 3.7 µM -3% | [2]; at 11.0 µM -3% | [2]; at 33.0 µM -3% | [2]; at 100.0 µM -5% | [3]; at 1.2 µM 6% | [3]; at 3.7 µM 1% | [3]; at 11.0 µM 0% | [3]; at 33.0 µM -2% | [3]; at 100.0 µM -11% | [4]; at 1.2 µM -2% | [4]; at 3.7 µM 0% | [4]; at 11.0 µM -2% | [4]; at 33.0 µM -1% | [4]; at 100.0 µM -3% | [5]; at 1.2 µM 6% | [5]; at 3.7 µM 2% | [5]; [16] -5% | [5]; at 11.0 µM -6% | [5]; at 33.0 µM 1% | [5]; [17] 12% | [5]; at 50.0 µM -4.35% | [5]; at 100.0 µM -11% | [6]; at 1.2 µM -3% | [6]; at 3.7 µM -2% | [6]; [16] -24% | [6]; at 11.0 µM -3% | [6]; at 33.0 µM -2% | [6]; [17] -21% | [6]; at 50.0 µM 19.8% | [6]; at 100.0 µM -4% | [7]; at 1.2 µM 4% | [7]; at 3.7 µM 0% | [7]; at 11.0 µM -4% | [7]; at 33.0 µM -2% | [7]; at 100.0 µM -9% | [8]; [16] -15% | [8]; [17] 20% | [8]; at 50.0 µM 18% | [9]; at 1.2 µM 2% | [9]; at 3.7 µM -2% | [9]; at 11.0 µM -4% | [9]; at 33.0 µM -2% | [9]; at 100.0 µM -7% | [10]; [16] -23% | [10]; [17] -17% | [10]; at 50.0 µM -12.7% | [11]; at 1.2 µM -2% | [11]; at 3.7 µM -2% | [11]; [16] -25% | [11]; at 11.0 µM -6% | [11]; at 33.0 µM -4% | [11]; [17] 10% | [11]; at 50.0 µM 46% | [11]; at 100.0 µM -4% | [12]; at 1.2 µM -7% | [12]; at 3.7 µM -7% | [12]; at 11.0 µM -10% | [12]; at 33.0 µM -13% | [12]; at 100.0 µM -7% | [13]; at 1.2 µM -23% | [13]; at 3.7 µM -16% | [13]; at 11.0 µM -2% | [13]; at 33.0 µM -7% | [13]; at 100.0 µM 2% | [14]; [16] -15% | [14]; [17] 50% | [14]; at 50.0 µM 1.65% | [15]; at 1.2 µM 3% | [15]; at 3.7 µM 3% | [15]; at 11.0 µM -1% | [15]; at 33.0 µM 1% | [15]; at 100.0 µM -7%

— PubChem BioAssay (NCI)
